# Methyltransferases: Primary Screen for Target Class Profiling of Small Molecule Inhibitors of Methyltransferases | purified enzyme, MTase-Glo SAH luminescence; hits give low values | calls only at 40 µM | 25,000 tested, 3.9% active; call rule not given here
#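 Each enzyme was reacted with SAM and its substrate, with compounds tested once at 40 uM; SAH formed was read by MTase-Glo luminescence.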
# Calls only; i = inactive; + = active, no number; ! = a repeat was not active. Only a selection was taken, and hits are over-represented in it overall.
SMILES,Methyltransferases
CCOc1ccc(CNC(=O)c2cc3n(n2)CC(C)(C(=O)NC2CCCCCC2)N(C)C3=O)cc1 (configuration not stated),i
CC(C)(C[C@@](O)(Cc1cc2ccncc2[nH]1)C(F)(F)F)c1cc(F)ccc1O,+
NC(=O)c1ccccc1Nc1ccnc(Nc2cccc(O)c2)n1,+
CCOc1ccc(CNC(=O)c2cc3n(n2)CC(C)(C(=O)NCc2ccc(C)cc2)N(C)C3=O)cc1OC (configuration not stated),i
CC1CCCCN1CCNC(=O)CCc1nnc2n(Cc3ccc(F)cc3)c(=O)c3ccccc3n12 (configuration not stated),+
CC1CC(=O)C2=C(O1)OC1(C)CCC3C(C)(C)C4OC4C(=O)C3(C)C1C2 (configuration not stated),+
Cc1ccc(C2c3cccn3-c3sc4c(c3CN2C(=O)NCc2ccccc2)CCCC4)cc1 (configuration not stated),i
CC(C)CNC(=O)c1ccc2c(=O)n(C)c3nn(CC(=O)NCc4ccc(Cl)cc4)c(=O)n3c2c1,i
CC1(C(=O)NC2CCCCC2)Cc2ccccc2C(=O)N1CCc1ccccc1 (configuration not stated),i
CNCCN(C)Cc1cn[nH]c1-c1ccc(OC2CC(OCCC3CCOCC3)C2)cc1 (configuration not stated),+
O=C(Cn1ccc2cc(S(=O)(=O)N3CCCCC3)ccc21)N1CCOCC1,i
CCCn1c(=O)c2cc(F)ccc2n2c(SCC(=O)N3CCN(c4ccc(F)cc4)CC3)nnc12,i
Cc1ccc(CN2C(=O)c3ccc(-c4ccco4)n3CC2(C)C(=O)NC2CCCCCCC2)o1 (configuration not stated),i
CC1CCC(NC(=O)C2(C)Cn3c(cc4occc43)C(=O)N2C2CCCCC2)CC1 (configuration not stated),i
COc1cccc(N2C(=O)c3cc(-c4ccccc4)nn3CC2(C)C(=O)NCc2ccccc2)c1 (configuration not stated),i
COc1ccccc1Nc1ncc2c(n1)CN(C(=O)c1cc3ccccc3n1C)CCN2,i
Cc1[nH]c(=O)c(C#N)cc1-c1ccncc1,i
Cn1c(=O)c2ccc(C(=O)NC3CCCC3)cc2n2c(SCc3ccc(Cl)cc3)nnc12,i
Oc1cc(CNC(=S)/C=C/c2cc(O)c(O)c(Br)c2)cc(O)c1O,+
O=C(CCc1nnc2n(Cc3ccccc3Cl)c(=O)c3ccccc3n12)NCCN1CCCC1,i
COc1ccc(CNC(=O)C2(C)Cn3cnc(C(=O)NCc4cccc(C)c4)c3C(=O)N2C2CC2)cc1 (configuration not stated),i
CSc1ccc(CNC(=O)CCn2ccc3cc(S(=O)(=O)N4CCCCC4)ccc32)cc1,i
CCN(CC)CCNC(=O)CCCc1nnc2n3nc(-c4ccccc4)nc3c3ccccc3n12,+
CC(C)CCn1c(=O)c2ccc(C(=O)NC(C)C)cc2n2c(=O)n(CC(=O)Nc3ccc(F)cc3)nc12,i
Cc1ccc(-c2n[nH]n3c2nc(=O)c2ccc(C(=O)NCCc4cccs4)cc23)cc1,i
SMILES,Methyltransferases
CN1C(=O)c2ccccc2NC(=O)[C@]12O[C@@H]2c1cccc(O)c1,i
COc1ccccc1C(=O)N1CCN(c2nccc(Nc3ccccc3Cl)n2)CC1,i
COc1cccc(-c2ccc(NC(=O)C3=C(C(=O)O)CCC3)c(F)c2)c1,i
Cc1ccc(S(=O)(=O)c2nnn3c2nc(N2CCC(N4CCCCC4)CC2)c2ccccc23)cc1C,+
O=C(Cn1ccc2cc(S(=O)(=O)N3CCCCC3)ccc21)NCCN1CCOCC1,i
COCCN1C(=O)c2nc3ccccc3n2CC1(C)C(=O)NC1CCCCC1C (configuration not stated),i
CC1(C(=O)NC2CCCCCC2)Cn2c(cc3sccc32)C(=O)N1CCCN1CCCCC1 (configuration not stated),i
NC(=O)c1ccccc1,i
COc1cc(/C=C/c2cn(-c3ccc(C(=O)O)cc3)nc2/C=C/c2ccc(O)c(OC)c2)ccc1O,+
CC(C)CCNC(=O)C1(C)Cn2c(ccc2-c2ccco2)C(=O)N1Cc1ccccc1 (configuration not stated),i
Cc1ccc(N2C(=O)c3cc4ccccc4n3CC2(C)C(=O)NC2CCCC2)cc1Cl (configuration not stated),i
CC(=O)N(C)C1(c2ccccc2)CCN(CCC[C@]2(c3ccc(Cl)c(Cl)c3)CCCN(C(=O)c3ccccc3)C2)CC1,+
CCOC(=O)c1ccc(N2C(=O)CSc3c(c4ccccc4n3C)C2C(=O)NCCCOC(C)C)cc1 (configuration not stated),i
COc1ccc(CNC(=O)Cn2ccc3cc(S(=O)(=O)N4CCCC4)ccc32)c(OC)c1,i
CCc1ccc(CN2C(=O)c3cc(C(=O)OC)nn3CC2(C)C(=O)NC2CCCCC2)cc1 (configuration not stated),i
C=CCN1C(=O)c2ccc(-c3ccco3)n2CC1(C)C(=O)NCc1ccc(Cl)cc1 (configuration not stated),i
CCOCCCN1C(=O)c2cc(-c3ccc(OC)cc3)nn2CC1(C)C(=O)NCc1ccccc1 (configuration not stated),i
COc1ccc2c(c1)C[C@H](C(=O)Nc1ccc(-c3cn[nH]c3)cc1OCCN(C)C)CO2,+
CC(C)NC(=O)c1ccc2c(=O)n(C(C)C)c3nn(CC(=O)NCc4ccccc4Cl)c(=O)n3c2c1,i
COc1ccc(C(=O)N2CC[C@H](c3nnc(-c4ccccc4)o3)C2)cc1,i
CC1CCC(NC(=O)CCCc2nnc3n4nc(-c5ccccc5)nc4c4ccccc4n23)CC1 (configuration not stated),i
CN1CCN(c2nc3cc(C(F)(F)F)ccc3n3cccc23)CC1,i
CCOc1ccc(N2C(=O)c3cc4sc(CC)cc4n3CC2(C)C(=O)NC2CCCCC2)cc1 (configuration not stated),i
CC1(C(=O)NCc2ccc(F)cc2)Cn2cnc(C(=O)NCc3ccccc3F)c2C(=O)N1C1CC1 (configuration not stated),i
Cc1nc(CCNc2cc(C3CC(O)C3)nc(N)n2)nc2c1CCC2 (configuration not stated),i
CC(C)CNC(=O)c1ccc2c(=O)n(Cc3ccccc3)c3nn(CC(=O)NC(C)(C)C)c(=O)n3c2c1,i
COC(=O)CCSC/C=C(\C)CCn1cc(CCc2ccc(-c3ccccc3)cc2)nn1,+!
CN1CCC[C@@H]1Cc1c[nH]c2ccc(CCS(=O)(=O)c3ccccc3)cc12,+!
CCc1ccccc1Nc1nn2c(=O)c3ccc(C(=O)NC4CCCCC4C)cc3nc2s1 (configuration not stated),i
